High-throughput results deposited in PubChem BioAssay by Broad Institute.
A selection follows.
aSyn UTR act – Activators via SNCA 5'UTR binding, MLPCN; alpha-synuclein 5'UTR reporter, activators screen; activity score, % (tested at 7.5 µM), hits read low; AID 1814, 2009; 300,000 tested, 7.1% active; in the data active = activity score below about -60%
Active calls of the source: *.

SMILES | aSyn UTR act
Cn1nc(-c2ccccc2)nc1-c1ccccc1 | -65*
CCOc1cc(N2CCOCC2)c(OCC)cc1NC(=O)c1cc(-c2ccco2)nc2ccccc12 | 114
N#C/C(=C\c1cn(Cc2ccccc2)c2ccccc12)C(=O)NCc1ccco1 | 68
C=CCc1cccc(C=Nc2cc(Br)ccc2O)c1O | -110*
Clc1ccc(-c2cc(CSc3cccc(Cl)c3)on2)cc1 | -67*
c1cc2c(cnc3cscc32)s1 | -69*
COc1cc2ccccc2cc1C(=O)Nc1cccnc1 | -139*
C=CCn1c(=S)[nH]c2nc3c(cc2c1=O)CCCC3 | -92*
N/C(Cc1cccs1)=N\OC(=O)COc1ccccc1Cl | -174*
O=C(Nc1ccc(N2CCCC2)cc1)C(Cl)c1ccccc1 (stereo unspecified) | -108*
O=C(Nc1ccccc1)N(C1=NCCCCS1)c1cccc2ccccc12 | -85*
O=C(Nc1ccc2oc(-c3cccc(F)c3)nc2c1)c1ccccc1F | -120*
CCN1CCN(c2cc(C)c3cc(NC(=S)N4CCCCC4)ccc3n2)CC1 | -85*
O=C(N/N=C/c1cccc(F)c1)c1c(O)c2c([nH]c1=O)CCCC2 | -137*
COc1ccc2cc(OCC(=O)NNC(=O)Nc3ccc(C(C)=O)cc3)ccc2c1 | -88*
Nc1ccccc1-c1nnc(-c2ccc(-c3ccccc3)cc2)o1 | -192*
NNC(=O)COc1ccccc1[N+](=O)[O-] | -87*
COc1ccc(NC(=O)C2CCCN(c3ncccn3)C2)cc1 (stereo unspecified) | -75*
Cc1ccc(NCc2nc3ccccc3n2C)cc1C | -113*
COc1cccc(-n2cc3c(=O)n(C)c(=O)n(C)c3c2)c1 | -86*
COc1ccc2c(c1)oc(=O)c1c3ccccc3[nH]c21 | -277*
N#CC1=C(N)Oc2ccc3ccccc3c2C1c1cccnc1 (stereo unspecified) | 54
COc1ccc(C(=O)/C=C2/C(=O)Nc3ccccc32)cc1 | -99*
COc1ccc(/C=N\NC(=O)C2CCCC2)cc1Br | -95*
O=C(CN1CCCC1)Nc1ccc(NC(=O)Nc2ccccc2Cl)cc1 | -126*
SMILES | aSyn UTR act
Cc1[nH]n(-c2cccc(Cl)c2)c(=O)c1C=NCC(C)C | -168*
O=[N+]([O-])c1ccc(-c2cc(-c3ccc(Cl)cc3)n[nH]2)cc1 | -75*
CCOc1ccccc1NC(=S)/C(=C(\[O-])c1ccc2c(c1)OCCO2)[n+]1ccc(CC)cc1 | -64*
COc1ccc(-c2cc(C(F)(F)F)nc(S(=O)(=O)CCC(=O)N3CCOCC3)n2)cc1 | -76*
N#CC1=C(N)Oc2cc(N)ccc2C1c1cccc(Br)c1 (stereo unspecified) | 119
Cc1ccc(-c2nnc(NC(=O)c3ccco3)s2)cc1 | -84*
CC(=O)c1sc(NC(=O)c2cccc(C)c2)nc1C | -131*
COc1ccc(Cl)c2c1[nH]c1nc(SCc3ccccn3)nnc12 | -106*
CCC1CCc2c(sc(NC(=O)c3cccnc3)c2C(N)=O)C1 (stereo unspecified) | -99*
Cc1cccc(NC(=O)c2ccoc2C)n1 | -86*
COc1cc(Cl)c(C)cc1NC(=O)c1ccc2c(c1)OCO2 | -84*
CCCOc1ccc(C(=O)NNC(=S)NC(C)=O)cc1 | 68
S=C(Nc1ccccc1)Nc1ccc(OCc2ccc(Cl)cc2Cl)cc1 | 96
O=C(N/N=C/c1ccccc1O)c1cccc(C(F)(F)F)c1 | 82
COc1ccc(S(=O)(=O)Nc2ccc(O)c3ccccc23)cc1 | -68*
C=CCn1cccc(C(=O)Nc2ccc(OC)cc2)c1=O | -97*
CC(C)Oc1cccc(-c2cc(C(=O)NC(=S)N(C)c3ccccc3C(=O)O)c3ccccc3n2)c1 | -75*
COc1ccc(-n2nc3cc(C)c(NC(=O)CC(C)C)cc3n2)cc1 | -123*
CNC(=O)C1CCN(S(=O)(=O)c2c(C)noc2/C=C/c2ccccc2F)CC1 | -69*
Cc1ccc(CNC(=O)Nc2cccc(C)c2)cc1 | -117*
Cc1onc(-c2ccccc2Cl)c1C(=O)NCc1ccco1 | -80*
CCN(CC)Cc1c(C(=O)N/N=C/c2ccc(OCc3ccccc3C)cc2)nnn1-c1nonc1N | -87*
O=C(Nc1nc(-c2ccncc2)cs1)c1ccco1 | -86*
CCCc1ccc(-c2cc(C(=O)NN3CCOCC3)c3ccccc3n2)cc1 | -93*
COc1ccc(CCNC(=O)c2coc(=O)c(Br)c2)cc1 | -63*
SMILES | aSyn UTR act
Nc1cc2c(cc1O)CCCC2 | -91*
COc1cc(NC(=O)c2cc3nc(C4CC4)cc(C(F)(F)F)n3n2)c(OC)cc1Cl | -70*
C/C(=N\NC(=O)COc1ccccc1F)c1cc2ccccc2o1 | -133*
Cc1ccc2nc(NC(=O)c3ccc4ncsc4c3)sc2c1 | -145*
O=C(N/N=C/C=C/c1ccc([N+](=O)[O-])cc1)c1cccs1 | -77*
COc1ccc(Nc2cc3n(c(=O)n2)CCc2cc(OC)c(OC)cc2-3)c(C)c1 | 80
CCC(=NCCc1c(C)[nH]c2ccc(OC(F)(F)F)cc12)C1=C(O)CC(c2ccccc2)CC1=O (stereo unspecified) | 107
CCOc1ccc(NC(=O)CN(c2ccc(OC)cc2)S(C)(=O)=O)cc1 | -138*
CC(C)(C)OC(=O)N/N=C/c1cccc([N+](=O)[O-])c1 | -129*
CC1(C)OC2OC(COC(=O)c3ccccc3)C3OC(C)(C)OC3C2O1 (stereo unspecified) | -89*
CCCc1cnc(N2CCN(C(=S)NC)CC2)nc1 | -111*
CN1CCN(C2=C(Cl)C(=O)N(C3CCCCC3)C2=O)CC1 | -84*
CC(C)(C)c1ccc(/C=C/C(=O)c2ccc(NC3=NCCCS3)cc2)cc1 | -107*
O=C(Nc1ccc(OC(F)F)c(Cl)c1)c1ccccn1 | -92*
N#CC1=C(N)NC(SCc2ccc(F)cc2)=C(C#N)C12CCCCC2 | -83*
Cn1c(=NC(=O)c2ccco2)sc2ccccc21 | -126*
Oc1cccc2c3c(oc12)CCCC3 | 52
CS(=O)(=O)N1CCN(c2ccc(NC(=O)c3ccccc3)cc2)CC1 | -123*
Cc1cccc(OCCCC(=O)Nc2ccc(N(C)C)cc2)c1 | -88*
O=c1c2ccccc2nc(-c2ccccc2)n1Cc1ccccc1 | -93*
COC(=O)N(C)c1nc2ccccc2s1 | -77*
O=C1/C(=C/c2cccs2)SC(=S)N1CCC(=O)N1CCCCC1CCO (stereo unspecified) | -109*
Fc1ccc(CSc2ccc(-c3cccs3)nn2)cc1 | -121*
CC(=O)c1sc(Nc2nc3cc4c(cc3s2)OCO4)nc1C | -178*
CCC1CCCCN1C(=O)CCS(=O)(=O)c1ccccc1 (stereo unspecified) | -93*
SMILES | aSyn UTR act
O=C(NC(=O)c1ccc(F)cc1F)Nc1ccc(Cl)cc1 | -159*
COc1cc(CO)ccc1OCC(=O)Nc1ccc(Br)cc1 | -86*
COc1cccc2c1OC1(CCN(C(C)C)CC1)N1N=C(c3cccnc3)CC21 (stereo unspecified) | -78*
COc1ccc(NC(=O)c2csc(Cc3ccccc3)n2)cc1 | -110*
COc1ccc(CCC(=O)Nc2nc3ccccc3[nH]2)cc1 | -127*
c1cncc(CSc2ccc(-c3cccs3)nn2)c1 | -110*
NC(=O)c1sc2nc(-c3ccco3)ccc2c1N | -62*
COc1ccccc1NC(=O)Nc1ccc(F)c(F)c1 | -66*
CCC(=O)c1ccc(OCc2ccc(C(=O)OC)cc2)cc1 | -73*
O=C(NC(=S)Nc1ccccc1Br)c1ccc2c(c1)OCO2 | -137*
O=C(OCc1nc2ccccc2s1)c1ccc(Br)s1 | -72*
N#C/C(=N\Nc1ccc(Cl)cc1)C(=N)N1CCCCC1 | -101*
Cc1ccc2nc(N/C(=N/S(=O)(=O)c3ccc(F)cc3F)c3ccccc3)sc2c1 | -108*
